Our source for the Potency and activity change, negative = thiol reactive values is PubChem BioAssay (NCATS).

Inconclusive results are not listed. Where a call stands in place of a potency, no number is given. Activity calls are given as the source filed them. Calls come from the whole dose curve; as a rule, active = well fitted inhibition curve with a large enough effect; inconclusive = small, poorly fitted or top-dose-only effect; inactive = no such curve, though single readings can be large or run the other way.
Potency is the fitted concentration of half-maximal effect.

This test is described as follows: Primary fluorescence-based thiol-reactive (MSTI) qHTS assay for identification of artifact compounds. (AID 1845221).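 For activity change, negative = thiol reactive: thiol-reactive compounds lower the probe fluorescence signal.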 Note: nearly all actives have a fitted effect of over 65% in size. The following applies: MSTI thiol-reactivity probe, 1 h; series mostly up to 53.8 µM. The method in brief: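 Reactivity toward the thiol probe MSTI (4 uM) is scored by fluorescence at Ex/Em 525/598 nm after 1 h at room temperature. Acetyl-MSTI and MSTI define the activity scale.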
For `CC/C=C/CC1=C(CCCCC(CCC(=O)O)OC(C)=O)CCC1=O` (centres undefined), the Potency entry was “inactive”. With `Cc1cc2c(F)c(Oc3ncnn4cc(OCC(C)O)c(C)c34)ccc2[nH]1` (centres undefined), the Potency result was “inactive”. Consider `COC1C(=O)CCC2(CO2)C1(O)C1(C)OC1CC=C(C)C` (centres undefined), for which the Potency was 11.9 µM (active). `C[C@@H]1CC[C@]2(C(=O)OC3OC(CO)C(O)C(O)C3O)CC[C@]3(C)C(=CCC4[C@@]5(C)CC[C@H](O)[C@](C)(C(=O)O)C5CC[C@]43C)C2[C@]1(C)O` (some centres undefined): the Potency entry was “inactive”. With `O=C(O)/C=C/c1ccc(O)c(O[C@@H]2O[C@H](CO)[C@@H](O)[C@H](O)[C@H]2O)c1`, the Potency is 4.65 µM (active).

`C=C1C(=O)OC2/C=C(\CO)CC/C=C(\C=O)CC(OC(=O)CC(C)C)C12` (centres undefined): the Potency was 16.5 µM (active). Take `CC(=O)OC[C@]12[C@H](OC(C)=O)C(=O)[C@@H]3[C@@H](OC(C)=O)[C@@]14O[C@@]3(C)COC(=O)c1cccnc1[C@@H](C)[C@H](C)C(=O)O[C@@H]([C@H](O)[C@@H]2OC(C)=O)[C@]4(C)O`: the Potency entry is “inactive”. With `COc1c2c(c(C)c3c1C(=O)OC3)OC1(C)CC(O)C34OC(OC)(CC(OC(C)=O)C3(C)C1C2)OC4(C)C` (centres undefined), the Potency result was “inactive”. Same read-out and setting: the result for `CC1OC(OC2CCC3(C)C(CCC4(C)C3CC=C3C5CC(C)(C)CCC5(C(=O)OC5OC(CO)C(O)C(O)C5O)CCC34C(=O)O)C2(C)C)C(O)C(O)C1O` (centres undefined) reads “inactive”; that for `O=C(c1cccc(Cl)c1F)N1CCN(Cc2cccc(Nc3nccs3)n2)CC1`, “inactive”.

As to `CN(C)c1ccc2c(c1)OC(N)=C(C#N)C2c1cccc(C(F)(F)F)c1` (centres undefined), the Potency was 2.12 µM (active).

For the compound `CC(C)S(=O)(=O)N[C@H]1CCOC[C@@H]1c1ccc(-c2ccc(C#N)s2)cc1`, the Potency result is “inactive”.

On to `Cc1nc2ccc(Oc3ccc(F)cc3)cc2c(=O)n1C[C@H]1CCCN(C(C)C)C1`, for which the Potency result is “inactive”.

Turning to `COC(=O)C12C(=O)C(C)=C(O)C1(C)C(C)=CC1C3(CO)CCC(O)C(C)(C)C3CCC12C` (centres undefined), the Potency result was “inactive”. On the same count and under the same terms, to `CC[C@H](CO)Nc1nc(NCc2ccc(-c3ccccn3)cc2)c2ncn(C(C)C)c2n1` belongs “inactive”. Turning to `CC1OC(OC2C(O)C(OC3CCC4(C)C(CCC5(C)C4CC=C4C6CC(C)(COC7OC(CO)C(O)C(O)C7O)CC(O)C6(C)CCC45C)C3(C)C)OC(C(=O)O)C2O)C(O)C(O)C1OC1OCC(O)C(O)C1O` (centres undefined), the activity change, negative = thiol reactive was 24.3% [at 11.5 µM] (inactive).

Regarding `CCCN1CCN(c2ccc(C(=O)NC3(C(=O)NCC#N)CCCCC3)cc2)CC1`, the Potency entry is “inactive”.

Take `CC(C)=CC/C=C(\C)[C@H]1CC[C@]2(C)[C@@H]1[C@H](O)C[C@@H]1[C@@]3(C)CC[C@H](O)C(C)(C)[C@@H]3[C@@H](O[C@@H]3O[C@H](CO)[C@@H](O)[C@H](O)[C@H]3O)C[C@]12C`: the Potency result is “inactive”.

As to `Cn1cc(S(=O)(=O)c2ccc(Cl)cc2)c2cccc(N3CCNCC3)c21`, the Potency result is “inactive”. Regarding `COC(=O)C1=CO[C@@H](O[C@@H]2O[C@H](CO[C@@H]3O[C@H](COC(=O)/C=C/c4cc(OC)c(O)c(OC)c4)[C@@H](O)[C@H](O)[C@H]3O)[C@@H](O)[C@H](O)[C@H]2O)[C@@H]2C(CO)=CC[C@H]12`, the Potency is 7.93 µM (active). The same measure, in the same setting: the result for `C/C=C1\[C@H](OC2OC(COC3OC(CO)C(O)C(O)C3O)C(O)C(O)C2O)OC=C(C(=O)OC)[C@H]1CC(=O)OCCc1ccc(O)cc1` (some centres undefined) reads 5.61 µM (active); that for `C=CC(=O)N1CCN(C(=O)CNc2cc(I)c(Cl)cc2O)CC1`, 8.44 µM (active). On to `Cc1cc(OCc2nc(-c3ccccc3Cl)cs2)ccc1OCC(=O)O`, for which the Potency result is “inactive”. For the compound `CC[C@H](C)[C@H](NC(=O)[C@H]([C@@H](C)CC)N(C)C(C)=O)C(=O)N[C@H](C(=O)N[C@@H](CC(C)C)C(=O)[C@@]1(C)CO1)[C@@H](C)O`, the Potency entry is “inactive”.

For the compound `C=CC1C(OC2OC(CO)C(O)C(O)C2O)OC=C(C(=O)OC)C1CC1CC(=O)CC(CCc2ccc(O)cc2)O1` (centres undefined), the Potency result is “inactive”. With `CC(=O)OC1C(O)CC2(C)C(CCC(C)C23Cc2c(O)cc(CO)c(C=O)c2O3)C1(C)C` (centres undefined), the Potency entry was “inactive”. Regarding `O=C(C(c1ccccc1)c1ccccc1)N1CCN(CC(O)COc2cccc3ncccc23)CC1` (centres undefined), the Potency entry is “inactive”.

For `C=C1C(=O)OC2C1CCC(=C)C1CC(OC(C)=O)C(=C)C12` (centres undefined), the Potency is 18.9 µM (active). Still for that read-out and setting: the result for `COC(=O)N1CCC(n2ncc3c(N4CCOCC4)nc(-c4ccc(NC(=O)Nc5ccc(CO)cc5)cc4)nc32)CC1` reads “inactive”; that for `CCC(O)C(C)C1CCC(C(C)C(=O)O)O1` (centres undefined), 10.6 µM (active); that for `CC(=O)OC1/C(C)=C/C(=O)C(OC(C)=O)C(C)(C)/C=C/C(C)C(=O)C2(OC(C)=O)CC(C)C(OC(=O)c3ccccc3)C12` (centres undefined), “inactive”.

On to `C=C(C(=O)O)C1CCC2(C)CCC(O)C(=C)C2C1` (centres undefined), for which the Potency is 13.4 µM (active).

Consider `CC1CCC2(CO)C(C(=O)O)=CCCC2C1(C)CCc1ccoc1` (centres undefined), for which the Potency result was “inactive”.

As for `CNC(=O)c1ccccc1Nc1cc(Nc2ccc(N3CCOCC3)cc2OC)ncc1C(F)(F)F`, the Potency was 1.5 µM (active). With `COC1CC(O[C@H]2CC[C@@]3(C)C(CCC4C3[C@H](OC(C)=O)[C@@H](OC(=O)/C=C/c3ccccc3)[C@]3(C)C(C(C)=O)CC[C@]43O)C2)OC(C)C1OC1CC(OC)C(OC2CC(OC)C(OC3OC(C)C(OC4OC(CO)C(O)C(O)C4O)C(OC)C3O)C(C)O2)C(C)O1` (some centres undefined), the activity change, negative = thiol reactive was 2.39% [at 11.5 µM] (inactive). `C[C@@H]1O[C@@H](O[C@@H]2CO[C@@H](O[C@H]3CC[C@@]4(C)C(CC[C@]5(C)C4CC=C4[C@@H]6CC(C)(C)CC[C@]6(C(=O)O[C@@H]6O[C@H](CO)[C@@H](O)[C@H](O)[C@H]6O)CC[C@]45C)[C@]3(C)CO)[C@H](O)[C@H]2O[C@@H]2O[C@H](CO)[C@@H](O)[C@H](O)[C@H]2O)[C@H](O)[C@H](O)[C@H]1O` (some centres undefined): the activity change, negative = thiol reactive is 216% [at 11.5 µM] (inactive). For the compound `CC(=O)O[C@@](C)(C(=O)/C=C/C(C)(C)O)[C@H]1[C@H](O)C[C@@]2(C)[C@@H]3CC=C4[C@@H](C=C(O)C(=O)C4(C)C)[C@]3(C)C(=O)C[C@]12C`, the Potency result is “inactive”.

Regarding `COc1cc2c(cc1O)CC[C@H]1[C@@H]2CC[C@]2(C)[C@H](O)CC[C@@H]12`, the Potency result is “inactive”. For the compound `COC(=O)C[C@H]1[C@]2(C)C3=C(C)[C@H](c4ccoc4)C[C@H]3O[C@@H]2[C@H](OC(C)=O)C2[C@](C)(C(=O)OC)C=CC(=O)[C@@]21C` (some centres undefined), the Potency was 13 µM (active).
